Measured values from PubChem BioAssay AID1159580 (chemical genetic matrix, 2015).
Values joined by “and” are separate entries in the source; they are usually repeats but may differ in a detail not shown here. Equal values may be shown once. The campaign covered roughly 5,500 compounds. About 2,000 (36%) were called active. Another 18% or so got no clear call; they are omitted. Cut-off read from the data, not from the text of the source: active = normalized growth mostly below about 0.91 (no sharp cut-off); inconclusive = no clear call, values can overlap the other calls; inactive = mostly above about 0.92. The list shows a part of the results.

Experiment: chemical genetic growth profiling, strain panel (AID 1159580);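 note: tested at 20 µM; growth read once vehicle control cultures reached saturation at 30 °C; 1 = growth at the plate median or of vehicle wells; lower values mean less growth of the strain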
Details: S. cerevisiae deletion strains, growth OD

Measured: normalized growth

OC/C=C/c1ccc(O)c(O)c1
active: locus YGR252W, strain gcn5, active compounds read low 1.24 [resistant] | locus YLR371W, strain rom2, active compounds read low 0.86
inactive: locus YAL013W, strain DEP1, active compounds read low 0.995 | locus YAL021C, strain ccr4, active compounds read low 0.977 | locus YAL026C, strain drs2, active compounds read low 1 | locus YAL030W, strain snc1, active compounds read low 0.995 | locus YBL061C, strain skt5, active compounds read low 0.996 | locus YBR009C, strain hhf1, active compounds read low 0.994 | locus YBR021W, strain FUR4, active compounds read low 1.03 | locus YBR023C, strain chs3, active compounds read low 0.995 | locus YBR171W, strain sec66, active compounds read low 1.01 | locus YBR229C, strain ROT2, active compounds read low 1 | locus YBR231C, strain swc5, active compounds read low 0.993 | locus YBR279W, strain paf1, active compounds read low 0.996 | locus YCL011C, strain gbp2, active compounds read low 0.994 | locus YCL016C, strain dcc1, active compounds read low 0.995 | locus YCL029C, strain bik1, active compounds read low 0.96 | locus YCL061C, strain MRC1, active compounds read low 0.996 | locus YCL069W, strain vba3, active compounds read low 0.992 | locus YCR088W, strain abp1, active compounds read low 1.01 | locus YDL005C, strain med2, active compounds read low 0.996 | locus YDL035C, strain GPR1, active compounds read low 1.02 | locus YDL040C, strain nat1, active compounds read low 0.988 | locus YDL074C, strain BRE1, active compounds read low 0.945 | locus YDL101C, strain DUN1, active compounds read low 0.991 | locus YDL134C, strain PPH21, active compounds read low 1.05 | locus YDL185W, strain tfp1, active compounds read low 0.953 | locus YDL192W, strain arf1, active compounds read low 0.973 | locus YDR001C, strain nth1, active compounds read low 0.994 | locus YDR069C, strain doa4, active compounds read low 1.01 | locus YDR101C, strain arx1, active compounds read low 0.962 | locus YDR137W, strain rgp1, active compounds read low 0.968 | locus YDR159W, strain sac3, active compounds read low 0.966 | locus YDR162C, strain NBP2, active compounds read low 0.993 | locus YDR195W, strain ref2 0.951 | locus YDR297W, strain sur2, active compounds read low 1 | locus YDR318W, strain mcm21, active compounds read low 0.984 | locus YDR334W, strain swr1, active compounds read low 0.991 | locus YDR335W, strain msn5, active compounds read low 0.996 | locus YDR388W, active compounds read low 0.98 | locus YDR392W, strain spt3, active compounds read low 1.01 | locus YDR502C, strain sam2, active compounds read low 0.993 | locus YEL003W, strain gim4, active compounds read low 0.997 | locus YEL037C, strain rad23, active compounds read low 1 | locus YEL061C, strain CIN8 (second series), active compounds read low 0.991 | locus YEL061C, strain CIN8, active compounds read low 0.978 | locus YER015W, strain faa2, active compounds read low 1 | locus YER016W, strain bim1, active compounds read low 0.992 | locus YER110C, active compounds read low 0.954 | locus YER111C, strain swi4, active compounds read low 1.01 | locus YER155C, strain BEM2 (second series), active compounds read low 0.991 | locus YER155C, strain BEM2, active compounds read low 0.987 | locus YER167W, strain BCK2, active compounds read low 0.978 | locus YFR010W, strain ubp6, active compounds read low 0.999 | locus YGL078C, strain dbp3, active compounds read low 1.02 | locus YGL086W, strain mad1, active compounds read low 0.937 | locus YGL167C, strain pmr1, active compounds read low 1 | locus YGL173C, strain kem1, active compounds read low 1.01 | locus YGL227W, strain vid30, active compounds read low 1.01 | locus YGL240W, strain doc1, active compounds read low 1.03 | locus YGL248W, strain PDE1, active compounds read low 1.01 | locus YGL253W, strain hxk2, active compounds read low 1.01 | locus YGR135W, strain pre9, active compounds read low 1 | locus YHR013C, strain ard1, active compounds read low 0.976 | locus YHR027C, strain rpn1, active compounds read low 0.987 | locus YHR030C, strain SLT2, active compounds read low 0.978 and 0.986 | locus YHR079C, strain IRE1 (second series), active compounds read low 0.96 | locus YHR079C, strain IRE1, active compounds read low 0.996 | locus YHR094C, strain hxt1, active compounds read low 0.969 | locus YHR129C, strain ARP1, active compounds read low 0.991 | locus YHR142W, strain chs7, active compounds read low 1 | locus YHR200W, strain rpn10, active compounds read low 0.966 | locus YIL066C, strain RNR3, active compounds read low 0.996 | locus YIL073C, strain SPO22, active compounds read low 0.912 | locus YIL125W, strain kgd1, active compounds read low 0.98 | locus YIR030C, strain dcg1, active compounds read low 0.969 | locus YJL092W, strain hpr5, active compounds read low 0.995 | locus YJL095W, strain BCK1 (second series), active compounds read low 1 | locus YJL095W, strain BCK1, active compounds read low 1.02 and 0.999 | locus YJL115W, strain asf1, active compounds read low 0.999 | locus YJL129C, strain trk1, active compounds read low 0.994 | locus YJL134W, strain LCB3, active compounds read low 0.986 | locus YJL154C, strain vps35, active compounds read low 0.998 | locus YJL164C, strain tpk1, active compounds read low 0.998 | locus YJL166W, strain qcr8, active compounds read low 1 | locus YJL168C, strain set2, active compounds read low 0.962 | locus YJL187C, strain SWE1 (second series), active compounds read low 0.997 | locus YJL187C, strain SWE1, active compounds read low 0.992 | locus YJR043C, strain POL32, active compounds read low 1.02 | locus YJR066W, strain TOR1, active compounds read low 0.946 | locus YJR075W, strain HOC1, active compounds read low 0.984 | locus YKL009W, strain mrt4, active compounds read low 1.01 | locus YKL068W, active compounds read low 0.959 | locus YKL085W, strain MDH1 (second series), active compounds read low 0.95 | locus YKL085W, strain MDH1, active compounds read low 0.95 | locus YKL160W, strain elf1, active compounds read low 1 | locus YKR001C, strain vps1, active compounds read low 0.972 | locus YKR026C, strain gcn3, active compounds read low 1 | locus YKR091W, strain srl3, active compounds read low 1 | locus YLL001W, strain dnm1, active compounds read low 0.989 | locus YLL026W, active compounds read low 1 | locus YLL041C, strain sdh2, active compounds read low 0.999 | locus YLR027C, strain aat2, active compounds read low 0.988 | locus YLR039C, strain RIC1, active compounds read low 0.938 | locus YLR058C, strain SHM2, active compounds read low 0.996 | locus YLR102C, strain apc9, active compounds read low 0.961 | locus YLR113W, strain HOG1, active compounds read low 0.98 | locus YLR221C, strain rsa3, active compounds read low 1 | locus YLR258W, strain gsy2, active compounds read low 1.02 | locus YLR262C, strain YPT6 (second series), active compounds read low 0.991 | locus YLR262C, strain YPT6, active compounds read low 0.942 | locus YLR268W, strain sec22, active compounds read low 0.96 | locus YLR320W, strain mms22, active compounds read low 1 | locus YLR330W, strain CHS5, active compounds read low 0.934 | locus YLR342W, strain FKS1 (second series), active compounds read low 1.04 | locus YLR342W, strain FKS1, active compounds read low 1.01 | locus YLR357W, strain rsc2, active compounds read low 0.988 | locus YLR370C, strain arc18, active compounds read low 0.993 | locus YLR384C, strain iki3, active compounds read low 0.992 | locus YLR418C, strain cdc73, active compounds read low 0.988 | locus YML016C, strain PPZ1, active compounds read low 0.992 | locus YML032C, strain rad52, active compounds read low 1.01 | locus YML120C, strain ndi1, active compounds read low 0.992 | locus YML124C, strain tub3, active compounds read low 0.96 | locus YMR058W, strain fet3, active compounds read low 1.01 | locus YMR078C, strain ctf18, active compounds read low 0.95 | locus YMR125W, strain sto1, active compounds read low 0.995 | locus YMR129W, active compounds read low 0.997 | locus YMR205C, strain PFK2, active compounds read low 0.983 | locus YMR223W, strain ubp8, active compounds read low 0.98 | locus YMR231W, strain pep5, active compounds read low 0.979 | locus YMR263W, strain SAP30, active compounds read low 0.989 | locus YMR307W, strain GAS1, active compounds read low 1.09 | locus YNL067W, strain RPL9B, active compounds read low 0.997 | locus YNL071W, strain lat1, active compounds read low 0.993 | locus YNL128W, strain TEP1, active compounds read low 0.966 | locus YNL153C, strain GIM3, active compounds read low 0.999 | locus YNL183C, strain NPR1, active compounds read low 0.963 | locus YNL209W, strain ssb2, active compounds read low 0.991 | locus YNL233W, strain BNI4, active compounds read low 0.994 | locus YNL248C, strain rpa49, active compounds read low 1 | locus YNL250W, strain rad50, active compounds read low 0.909 | locus YNL271C, strain bni1, active compounds read low 0.963 | locus YNL298W, strain CLA4, active compounds read low 0.991 | locus YNL307C, strain MCK1, active compounds read low 0.953 | locus YNL322C, strain KRE1 (second series), active compounds read low 1 | locus YNR049C, strain mso1, active compounds read low 0.997 | locus YNR052C, strain pop2, active compounds read low 0.98 | locus YOL012C, strain htz1 0.905 | locus YOL147C, strain pex11, active compounds read low 0.963 | locus YOR001W, strain rrp6, active compounds read low 1.01 | locus YOR061W, strain CKA2, active compounds read low 0.995 | locus YOR069W, strain VPS5, active compounds read low 0.986 | locus YOR070C, strain gyp1, active compounds read low 0.985 | locus YOR080W, strain dia2, active compounds read low 0.994 | locus YOR083W, strain WHI5, active compounds read low 1 | locus YOR106W, strain vam3, active compounds read low 1.01 | locus YOR136W, strain idh2, active compounds read low 0.953 | locus YOR144C, strain elg1, active compounds read low 0.971 | locus YOR184W, strain ser1, active compounds read low 1.02 | locus YOR231W, strain MKK1, active compounds read low 1 | locus YOR265W, strain rbl2, active compounds read low 0.989 | locus YOR270C, strain vph1, active compounds read low 0.994 | locus YOR290C, strain snf2, active compounds read low 1.02 | locus YOR316C, strain cot1, active compounds read low 0.957 | locus YPL051W, strain arl3, active compounds read low 1.05 | locus YPL055C, strain LGE1, active compounds read low 1 | locus YPL078C, strain atp4, active compounds read low 0.994 | locus YPL106C, strain sse1, active compounds read low 0.988 | locus YPL240C, strain hsp82, active compounds read low 0.995 | locus YPL241C, strain CIN2, active compounds read low 0.988 | locus YPL256C, strain CLN2, active compounds read low 0.956 | locus YPR119W, strain clb2, active compounds read low 0.946 | locus YPR141C, strain kar3, active compounds read low 0.938 | locus YPR163C, strain tif3, active compounds read low 0.973 | locus YPR167C, strain met16, active compounds read low 0.967 | strain wtn01, active compounds read low 0.949
